Measured values as given in PubChem BioAssay (EPA / NIEHS).
More than one record can exist for a structure, and the calls need not agree. The source made the active and inactive calls. The calls were made as follows: active = hit-call score of the fitted dose curve at least 0.9, where 1 is the maximum; inactive = score below 0.9.

How the values were obtained:
[1] = read-out: Thrombomodulin, THBD (gene 7056); assay: BSK_CASM3C_Thrombomodulin: BioMAP Diversity Plus: CASM3C Assay for Thrombomodulin Biomarker Activity (AID 2283051); details: primary human coronary artery smooth muscle cells; actives raise or lower the signal;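 also: thrombomodulin protein level measured by ELISA 24 h after dosing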
[2] = read-out: Tissue Factor, F3 (gene 2152); assay: BSK_CASM3C_TissueFactor: BioMAP Diversity Plus: CASM3C Assay for Tissue Factor Biomarker Activity (AID 2283052); details: primary human coronary artery smooth muscle cells; actives raise or lower the signal;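 also: cell surface tissue factor protein level read by ELISA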
[3] = read-out: Urokinase-type plasminogen activator receptor (uPAR), PLAUR (gene 5329); assay: BSK_CASM3C_uPAR: BioMAP Diversity Plus: CASM3C Assay for Urokinase-type plasminogen activator receptor (uPAR) Biomarker Activity (AID 2283054); details: primary human coronary artery smooth muscle cells; actives raise or lower the signal;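 also: cell-surface uPAR protein level quantified by ELISA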
[4] = read-out: Vascular cell adhesion molecule 1 (VCAM1), VCAM1 (gene 7412); assay: BSK_CASM3C_VCAM1: BioMAP Diversity Plus: CASM3C Assay for Vascular cell adhesion molecule 1 (VCAM1) Biomarker Activity (AID 2283055); details: primary human coronary artery smooth muscle cells; actives raise or lower the signal;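 also: VCAM-1 protein level quantified by ELISA on the cells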
[5] = read-out: Epidermal growth factor receptor (EGFR), EGFR (gene 1956); assay: BSK_hDFCGF_EGFR: BioMAP Diversity Plus: hDFCGF Assay for Epidermal growth factor receptor (EGFR) Biomarker Activity (AID 2283057); details: primary human foreskin fibroblasts; actives raise or lower the signal
Procedure, shortened: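 Primary human foreskin fibroblasts were exposed to compound for 24 h, after which cell-surface EGFR was quantified by ELISA. Activity was fitted bidirectionally against the DMSO negative control as baseline.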

[6] = read-out: Interleukin-8 (IL8), CXCL8 (gene 3576); assay: BSK_hDFCGF_IL8: BioMAP Diversity Plus: hDFCGF Assay for Interleukin-8 (IL8) Biomarker Activity (AID 2283058); details: primary human foreskin fibroblasts; actives raise or lower the signal
Procedure, shortened: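 IL-8 levels read by ELISA at 24 hours after dosing human skin fibroblast cultures. Parallel SRB staining assessed overt cytotoxicity, and gain or loss of signal was fitted against DMSO control.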

[7] = BSK_hDFCGF_Proliferation: Cell Proliferation Assessment in the BioMAP Diversity Plus: hDFCGF Assay (AID 2283059); details: primary human foreskin fibroblasts;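 also: curves fitted for both rise and fall of signal versus DMSO baseline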
Procedure, shortened: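 Total protein read at 560 nm after 0.1% SRB staining of TCA-fixed human skin fibroblasts, […]. Activity is fitted in both directions relative to DMSO as baseline.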

[8] = read-out: Macrophage colony-stimulating factor (MCSF), CSF1 (gene 1435); assay: BSK_hDFCGF_MCSF: BioMAP Diversity Plus: hDFCGF Assay for Macrophage colony-stimulating factor (MCSF) Biomarker Activity (AID 2283060); details: primary human foreskin fibroblasts; actives raise or lower the signal
Procedure, shortened: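 M-CSF levels read by ELISA at 24 h post-dosing in human skin fibroblasts. Parallel cultures stained with SRB assessed cytotoxicity at the same time point; response fitted in both directions against the DMSO baseline.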

[9] = read-out: Collagen III, COL3A1 (gene 1281); assay: BSK_hDFCGF_CollagenIII: BioMAP Diversity Plus: hDFCGF Assay for Collagen III Biomarker Activity (AID 2283056); details: primary human foreskin fibroblasts; actives raise or lower the signal
Procedure, shortened: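 ELISA readout of Collagen III in human dermal (foreskin) fibroblasts, taken 24 h post-treatment. Gain or loss relative to DMSO vehicle fitted in both directions.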

Measured: AC50

Oc1ccc(Cl)cc1Cc1ccccc1
active: [2] 31.3 µM [middle of 4 runs] | [3] 33.9 µM [middle of 6 runs] | [4] 33.2 µM [middle of 7 runs] | [5] 12.4 µM [middle of 4 runs] | [6] 31.3 µM [middle of 7 runs] | [7] 7.84 µM [middle of 7 runs] | [8] 14.7 µM [middle of 7 runs]
inactive: [1] | [2] | [3] | [5]

CC(C)(C)C(O)C(Oc1ccc(Cl)cc1)n1cncn1 (stereo unspecified)
not listed: [7]
inactive: all other assays above

CNC(=O)CSP(=S)(OC)OC
inactive: all assays above

O=C(NC(=O)c1c(F)cccc1F)Nc1ccc(OC(F)(F)C(F)OC(F)(F)F)c(Cl)c1 (stereo unspecified)
inactive: all assays above

COC(=O)c1ccccc1S(=O)(=O)NC(=O)N(C)c1nc(C)nc(OC)n1
inactive: all assays above

CCC(C)(C)C(=O)OC1=C(c2ccc(Cl)cc2Cl)C(=O)OC12CCCCC2
inactive: [2] | [3] | [4]
active: [1] 10.5 µM | [9] 5.74 µM | [5] 5.45 µM | [6] 11 µM | [7] 4.67 µM | [8] 5.55 µM

CCN(CC)C(=O)SCc1ccc(Cl)cc1
inactive: all assays above

CC(C)N(C(=O)COc1nnc(C(F)(F)F)s1)c1ccc(F)cc1
active: [7] 15.9 µM | [8] 28.9 µM
inactive: all other assays above

CC(C)OC(=O)Nc1cccc(Cl)c1
inactive: all assays above

O=C(Nc1ccccc1)Nc1cnns1
inactive: all assays above

COC(=O)c1ccccc1S(=O)(=O)NC(=O)Nc1nc(C)nc(OC)n1
inactive: all assays above

N#CN
inactive: all assays above

O=C(O)CCCOc1ccc(Cl)cc1Cl
inactive: all assays above

O=[N+]([O-])/N=C1\NCCN1Cc1ccc(Cl)nc1
inactive: all assays above

COP(=O)(OC)OC=C(Cl)Cl
not listed: [6]
inactive: all other assays above

[2H]C1([2H])[n+]2ccccc2-c2cccc[n+]2C1([2H])[2H]
active: [9] 1.16 µM | [7] 8.95 µM
inactive: all other assays above

Clc1ccccc1-c1nnc(-c2ccccc2Cl)nn1
active: [9] 3 µM
inactive: all other assays above

CC(C)(C)C(O)/C(=C\c1ccc(Cl)cc1Cl)n1cncn1 (stereo unspecified)
active: [1] 15 µM | [7] 29.8 µM | [8] 26.5 µM
inactive: all other assays above

COc1nn(CSP(=S)(OC)OC)c(=O)s1
inactive: all assays above

CCC(C)(NC(=O)c1cc(Cl)c(C)c(Cl)c1)C(=O)CCl (stereo unspecified)
active: [3] 11.5 µM | [4] 9.89 µM | [9] 11.3 µM | [5] 30.6 µM | [6] 30.9 µM | [7] 4.14 µM | [8] 3.56 µM
inactive: [1] | [2]

CC1(C)C(C=C(Cl)Cl)C1C(=O)OC(C#N)c1ccc(F)c(Oc2ccccc2)c1 (stereo unspecified)
active: [1] 33.8 µM | [9] 0.189 µM | [5] 3.84 µM | [7] 13.2 µM
inactive: all other assays above

N#Cc1c(Cl)c(Cl)c(Cl)c(C#N)c1Cl
inactive: [1] | [5]
active: [3] 5.03 µM | [4] 1.62 µM | [9] 0.148 µM | [6] 1.1 µM | [7] 0.148 µM | [8] 1.11 µM

COc1cc(OC)nc(NC(=O)NS(=O)(=O)c2cc(NC=O)ccc2C(=O)N(C)C)n1
inactive: all assays above

C[C@H]1[C@H](c2ccc(Cl)cc2)SC(=O)N1C(=O)NC1CCCCC1
active: [1] 14.9 µM | [9] 5.46 µM | [7] 9.3 µM | [8] 9.15 µM
inactive: all other assays above

CCC(C)Nc1c([N+](=O)[O-])cc(C(C)(C)C)cc1[N+](=O)[O-] (stereo unspecified)
active: [5] 33 µM | [7] 20 µM | [8] 21.5 µM
inactive: all other assays above

CNC(=O)Oc1cccc(N=CN(C)C)c1
active: [7] 24.2 µM | [8] 15.9 µM
inactive: all other assays above

CN1CSC(=S)N(C)C1
active: [4] 20 µM | [7] 13.5 µM | [8] 10.6 µM
inactive: all other assays above

CCOCN(C(=O)CCl)c1c(C)cccc1CC
inactive: [2] | [3] | [5] | [6]
active: [1] 16.8 µM | [4] 20 µM | [9] 8.23 µM | [7] 14.5 µM | [8] 9.55 µM
